Test results reported in PubChem BioAssay (NCATS).
Records with an inconclusive call do not appear. The source made the active and inactive calls. Unless noted, calls come from the whole dose curve; as a rule, active = well fitted cell-killing curve with a large enough effect; inconclusive = small, poorly fitted or top-dose-only effect, or effect the other way; inactive = no such curve, though single readings can be large or run the other way.

How the values were obtained:
[1] = Quantitative High-Throughput drug screen in 47 multiple myeloma cell lines against the NCATS MIPE library collection: KMS28PE_JCRB cell viability assay (AID 1918983); note: nearly all actives have a fitted effect of over 35% in size
How it was run: (§1)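 MIPE 4.0 approved/investigational drugs; 500 cells/well; 48 h 37 °C humidified 5% CO2; CTG luminescence readout; DMSO = 100%, media = 0% viability.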

[2] = Quantitative High-Throughput drug screen in 47 multiple myeloma cell lines against the NCATS MIPE library collection: L363_DSMZ cell viability assay (AID 1918984); note: nearly all actives have a fitted effect of over 40% in size
How it was run: as §1

[3] = Quantitative High-Throughput drug screen in 47 multiple myeloma cell lines against the NCATS MIPE library collection: KMS34_JCRB cell viability assay (AID 1918985); note: nearly all actives have a fitted effect of over 40% in size
How it was run: as §1

[4] = Quantitative High-Throughput drug screen in 47 multiple myeloma cell lines against the NCATS MIPE library collection: OCIMY7_PLB cell viability assay (AID 1918987); note: nearly all actives have a fitted effect of over 65% in size
How it was run: as §1

[5] = Quantitative High-Throughput drug screen in 47 multiple myeloma cell lines against the NCATS MIPE library collection: SKMM1_PLB cell viability assay (AID 1919863); settings: SKMM1 myeloma viability, CellTiter-Glo ATP, 48 h; viability: stronger effect = lower value; note: nearly all actives have a fitted effect of over 35% in size
How it was run: as §1

[6] = Quantitative High-Throughput drug screen in 47 multiple myeloma cell lines against the NCATS MIPE library collection: XG6_PLB cell viability assay (AID 1919865); note: nearly all actives have a fitted effect of over 40% in size
How it was run: as §1

[7] = Quantitative High-Throughput drug screen in 47 multiple myeloma cell lines against the NCATS MIPE library collection: XG1_PLB cell viability assay (AID 1919866); note: nearly all actives have a fitted effect of over 35% in size
How it was run: as §1

[8] = Quantitative High-Throughput drug screen in 47 multiple myeloma cell lines against the NCATS MIPE library collection: VP6_DJ cell viability assay (AID 1919867); note: nearly all actives have a fitted effect of over 40% in size
How it was run: as §1

[9] = Quantitative High-Throughput drug screen in 47 multiple myeloma cell lines against the NCATS MIPE library collection: PE2_PLB cell viability assay (AID 1919869); note: nearly all actives have a fitted effect of over 35% in size
How it was run: as §1

[10] = Quantitative High-Throughput drug screen in 47 multiple myeloma cell lines against the NCATS MIPE library collection: PCM6_Riken cell viability assay (AID 1919870); note: nearly all actives have a fitted effect of over 30% in size
How it was run: as §1

[11] = Quantitative High-Throughput drug screen in 47 multiple myeloma cell lines against the NCATS MIPE library collection: RPMI8226_ATCC cell viability assay (AID 1919871); note: nearly all actives have a fitted effect of over 30% in size
How it was run: as §1

[12] = Quantitative High-Throughput drug screen in 47 multiple myeloma cell lines against the NCATS MIPE library collection: OPM2_DSMZ cell viability assay (AID 1919872); note: nearly all actives have a fitted effect of over 30% in size
How it was run: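 CellTiter-Glo ATP luminescence gave viability after 48 h compound treatment at 37C of 500 multiple myeloma cells per well. Normalisation used DMSO-only wells as 100% and media-only wells as 0% viability; primary qHTS of approved and investigational drugs.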

[13] = Quantitative High-Throughput drug screen in 47 multiple myeloma cell lines against the NCATS MIPE library collection: KMS11_JCRBsus cell viability assay (AID 1919873); note: nearly all actives have a fitted effect of over 50% in size
How it was run: as §1

[14] = Quantitative High-Throughput drug screen in 47 multiple myeloma cell lines against the NCATS MIPE library collection: KMS28BM_JCRB cell viability assay (AID 1919874); note: nearly all actives have a fitted effect of over 35% in size
How it was run: as §1

[15] = Quantitative High-Throughput drug screen in 47 multiple myeloma cell lines against the NCATS MIPE library collection: OCIMY5_PLB cell viability assay (AID 1918988); note: nearly all actives have a fitted effect of over 65% in size
How it was run: as §1

[16] = Quantitative High-Throughput drug screen in 47 multiple myeloma cell lines against the NCATS MIPE library collection: OPM1_PLB cell viability assay (AID 1918989); note: nearly all actives have a fitted effect of over 40% in size
How it was run: as §1

[17] = Quantitative High-Throughput drug screen in 47 multiple myeloma cell lines against the NCATS MIPE library collection: U266_ATCC cell viability assay (AID 1919864); note: nearly all actives have a fitted effect of over 35% in size
How it was run: as §1

[18] = qHTS drug screen for cell cycle checkpoint inhibitors in PARPi-resistant BRCA-mutant ovarian cancer cell lines. (AID 1963452; calls by dose curve); settings: PEO1/OlaR viability, CellTiter-Glo luminescence, 96 h; for Z-AUC: stronger effect = lower value
How it was run: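 PEO1, PEO4 and PEO1/OlaR ovarian cancer cells, 600 per well, exposed 96 h at 37C to a dilution series. Viability read by CellTiter-Glo luminescence, normalized to DMSO and empty wells; activity summarized as Z-AUC.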

[19] = Quantitative High-Throughput drug screen in 47 multiple myeloma cell lines against the NCATS MIPE library collection: UTMC2_PLB cell viability assay (AID 1919868); settings: CellTiter-Glo ATP luminescence, 48 h; viability (% of DMSO control): at 45.8 µM (top of the series) unless noted; note: nearly all actives have a fitted effect of over 55% in size
How it was run: as §1

[20] = qHTS for identification of novel therapeutic agents for treatment of microphthalmiaassociated transcription factor (MiT) renal cell carcinoma (RCC) (AID 1963991; calls by dose curve); settings: CellTiter-Glo, 48 h; for z-score: stronger effect = lower value
How it was run: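 Three TFE3-fusion RCC cell lines (UOK109, UOK124, UOK145), 500 cells/well, were exposed to the 1912-compound MIPE 4.0 library for 48 hours at 37 C. Viability was read by CellTiter-Glo luminescence, normalised to DMSO (100%) and empty wells (0%), with 11-concentration curve fits.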

[21] = measured here: PEO1 parental Z-AUC
Potency is the fitted concentration of half-maximal effect.

CC=CC1=C(C(=O)O)N2C(=O)[C@H](NC(=O)[C@H](N)c3ccc(O)cc3)[C@@H]2SC1
inactive: Potency [1] | Potency [2] | Potency [3] | viability [5] 117% | Potency [6] | Potency [7] | Potency [9] | Potency [10] | Potency [11] | Potency [12] | Potency [13] | Potency [14]
active: Potency [4] 26.4 µM | Potency [8] 2.96 µM

CCC(=C(c1ccccc1)c1ccc(OCCN(C)C)cc1)c1ccccc1
active: Potency [1] 18.7 µM | Potency [2] 20.9 µM | Potency [15] 29.6 µM | Potency [16] 20.9 µM | Potency [6] 20.9 µM | Potency [7] 16.6 µM | Potency [8] 20.9 µM | Potency [9] 26.4 µM | Potency [10] 23.5 µM | Potency [13] 20.9 µM | Potency [14] 20.9 µM
inactive: Potency [3]

CNC(=O)c1ccc(-c2cnc3ncc(Cc4ccc5ncccc5c4)n3n2)cc1F
0.0538: Z-AUC ([18]; measured here: PEO4 Z-AUC)
inactive: Potency [1] | Potency [2] | Potency [3] | Potency [16] | Potency [17] | Potency [8] | Potency [11] | Potency [12] | Potency [13] | Potency [14] | Z-AUC [18] -0.273
1.03: Z-AUC [18, 21]
active: Potency [15] 23.5 µM

CCn1cc(-c2ccnc3[nH]c(-c4cccc(CN(C)C)c4)cc23)c(-c2ccc(NC(=O)N(C)C)cc2)n1
-1.88: Z-AUC ([18]; measured here: PEO4 Z-AUC)
active: Potency [1] 11.8 µM | Potency [2] 2.09 µM | Potency [3] 10.5 µM | Potency [15] 4.18 µM | Potency [16] 2.96 µM | Potency [5] 18.7 µM | Potency [17] 14.8 µM | Potency [6] 0.935 µM | Potency [7] 1.18 µM | Potency [8] 1.48 µM | Potency [19] 0.743 µM | Potency [9] 11.8 µM | Potency [10] 9.35 µM | Potency [11] 14.8 µM | Potency [12] 11.8 µM | Potency [13] 0.833 µM | Potency [14] 6.62 µM | Potency [18] 2.45 µM
-1.7: Z-AUC [18, 21]

Nc1ncnc2c1c(-c1cnc3[nH]ccc3c1)nn2C1CCCC1
inactive: Z-AUC [18] -1.87
active: Potency [1] 1.87 µM | Potency [2] 0.0935 µM | Potency [3] 1.87 µM | Potency [15] 3.32 µM | Potency [16] 0.59 µM | Potency [5] 4.69 µM | Potency [17] 14.8 µM | Potency [6] 0.526 µM | Potency [7] 0.209 µM | Potency [8] 0.372 µM | Potency [19] 0.526 µM | Potency [9] 1.32 µM | Potency [10] 1.48 µM | Potency [11] 0.166 µM | Potency [12] 0.935 µM | Potency [13] 0.0469 µM | Potency [14] 4.18 µM | Potency ([20]; TFE3-RCC UOK109 viability, active = Z-AUC below -0.8 in all three lines) 0.264 µM
-1.31: Z-AUC ([18]; measured here: PEO4 Z-AUC)
-2.06: z-score ([20]; TFE3-RCC UOK109 viability, measured here: UOK109 Z-AUC)
-2.04: Z-AUC [18, 21]
-1.32: z-score ([20]; TFE3-RCC viability, measured here: UOK145 Z-AUC)
-1.51: z-score ([20]; TFE3-RCC viability, measured here: UOK124 Z-AUC)
